Results published in the supplement of paper PMC11634586.
Where a name gives a salt, the structure may show the parent alone.

These molecules were tested on NCI-H1688 (assay: inhibition of cell viability relative to untreated control (fraction); higher = stronger growth inhibition, active = 0.5 or more). Settings: 30 µM; 24 h.
Experimental: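 Natural product library (TargetMol, 640 compounds) screened on NCI-H1688 SCLC cells at 30 µM for 24 h; viability by CCK-8 absorbance at 450 nm, normalised to untreated control and expressed as inhibition rate (fraction). Compounds with >50% reduction in viability were selected as hits.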

| SMILES | inhibition of cell viability |
| --- | --- |
| CC[C@H](/C=C/[C@@H](C)[C@H]1CC[C@H]2[C@@H]3CC=C4C[C@@H](O)CC[C@]4(C)[C@H]3CC[C@]12C)C(C)C [Stigmasterol] | -0.0217 (inactive) |
| O=c1c(-c2ccc(O)cc2)coc2cc(O)ccc12 [Daidzein] | 0.0274 (inactive) |
| C/C=C/c1ccc(OC)cc1 [Trans-Anethole] | -0.146 (inactive) |
| CC1=C(/C=C/C(C)=C/C=C/C(C)=C/C(=O)O)C(C)(C)CCC1 [Tretinoin] | 0.00396 (inactive) |
| COc1cc2c(c(OC)c1OC)-c1c(cc(OC)c(OC)c1OC)CC(C)C(C)C2 (stereo not given) [Schizandrin A] | -0.0474 (inactive) |
| O=C(CCc1ccc(O)cc1)c1c(O)cc(O)cc1O [Phloretin] | -0.0149 (inactive) |
| O=C(O)CCCCCCCC(O)C(O)CCCCCCO (stereo not given) [Aleuritic Acid] | -0.54 (inactive) |
| C[C@H](CCC(=O)O)[C@H]1CC[C@H]2[C@@H]3C(=O)C[C@@H]4CC(=O)CC[C@]4(C)[C@H]3CC(=O)[C@]12C [Dehydrocholic acid] | -0.142 (inactive) |
| CO[C@H]1C[C@@H]2CC[C@@H](C)[C@@](O)(O2)C(=O)C(=O)N2CCCC[C@H]2C(=O)O[C@H]([C@H](C)C[C@@H]2CC[C@@H](O)[C@H](OC)C2)CC(=O)[C@H](C)/C=C(\C)[C@@H](O)[C@@H](OC)C(=O)[C@H](C)C[C@H](C)/C=C/C=C/C=C/1C [Rapamycin (Sirolimus)] | 0.76 (active) |
| C[C@@H]1O[C@@H](O[C@H]2[C@H](O[C@H]3CC[C@@]4(C)[C@@H](CC[C@]5(C)[C@@H]4CC=C4[C@@H]6CC(C)(C)CC[C@]6(C(=O)O[C@@H]6O[C@H](CO[C@@H]7O[C@H](CO)[C@@H](O[C@@H]8O[C@@H](C)[C@H](O)[C@@H](O)[C@H]8O)[C@H](O)[C@H]7O)[C@@H](O)[C@H](O)[C@H]6O)CC[C@]45C)[C@]3(C)CO)OC[C@H](O)[C@@H]2O)[C@H](O)[C@H](O)[C@H]1O [Hederacoside C] | 0.239 (inactive) |
| CCCCCC=CCC=CCCCCCCCC(=O)OC(COC(=O)CCCCCCCCCCCCCCC)COP(=O)([O-])OCC[N+](C)(C)C [L-α-Phosphatidylcholine] | 0.136 (inactive) |
| O=c1c2ccccc2oc2ccccc12 [Xanthone] | -0.129 (inactive) |
| Oc1cc(O)c2c(c1)O[C@H](c1ccc(O)c(O)c1)[C@@H](O)C2 [(+)-Catechin Hydrate] | 0.159 (inactive) |
| OC[C@H]1OC(O)[C@@H](O)[C@@H](O)[C@@H]1O (stereo not given in full) [Mannose] | 0.0629 (inactive) |
| C[C@@H]1O[C@@H](O[C@H]2[C@H](Oc3cc(O)c4c(=O)cc(-c5ccc(O)cc5)oc4c3)O[C@H](CO)[C@@H](O)[C@@H]2O)[C@H](O)[C@H](O)[C@H]1O [Rhoifolin] | 0.127 (inactive) |
| CN[C@@H](C)[C@H]1[C@H](O)C[C@@]2(C)[C@@H]3CC[C@H]4C(C)(C)[C@@H](NC)CC[C@@]45C[C@@]35CC[C@]12C [Cyclovirobuxin D] | -0.0295 (inactive) |
| O=c1[nH]cnc2c1ncn2[C@@H]1O[C@H](CO)[C@@H](O)[C@H]1O [Inosine] | 0.0115 (inactive) |
| O=C1C[C@@H](c2ccc(O[C@@H]3O[C@H](CO)[C@@H](O)[C@H](O)[C@H]3O)cc2)Oc2cc(O)ccc21 [Liquiritin] | 0.0621 (inactive) |
| CO[C@H]1C[C@H](O[C@H]2[C@H](C)O[C@@H](O[C@@H]3/C(C)=C/C[C@@H]4C[C@@H](C[C@]5(C=C[C@H](C)[C@@H](C6CCCCC6)O5)O4)OC(=O)[C@@H]4C=C(C)[C@@H](O)[C@H]5OC/C(=C\C=C\[C@@H]3C)[C@]54O)C[C@@H]2OC)O[C@@H](C)[C@@H]1O [Doramectin] | 0.993 (active) |
| C[C@@]12C[C@@]3(O)O[C@@H](O1)[C@]1(COC(=O)c4ccccc4)[C@H]3C[C@@]12O[C@@H]1O[C@H](CO)[C@@H](O)[C@H](O)[C@H]1O [Paeoniflorin] | 0.068 (inactive) |

| SMILES | inhibition of cell viability |
| --- | --- |
| NC(N)=O | -0.0194 (inactive) |
| CC(C)c1cc(C(C)C)c(CC(=O)NS(=O)(=O)Oc2c(C(C)C)cccc2C(C)C)c(C(C)C)c1 [Avasimibe] | 0.757 (active) |
| NCCc1ccc(O)c(O)c1 [Dopamine hydrochloride] | 0.0465 (inactive) |
| C=C1CC[C@H](O)C/C1=C/C=C1\CCC[C@]2(C)[C@@H]([C@H](C)/C=C/[C@H](C)C(C)C)CC[C@@H]12 [Vitamin D2] | -0.0632 (inactive) |
| NCCC[C@H](N)C(=O)O [L-Ornithine] | -0.0432 (inactive) |
| Cc1ncc(CO)c(CO)c1O [Pyridoxine hydrochloride] | 0.171 (inactive) |
| C=C(C)[C@H]1CC=C(C)CC1 [(R)-(+)-Limonene] | 0.281 (inactive) |
| Oc1ccc(/C=C/c2cc(O)cc(O)c2)cc1 [Resveratrol] | 0.49 (inactive) |
| NC(=O)NC1NC(=O)NC1=O (stereo not given) [Allantoin] | 0.00777 (inactive) |
| O=c1cc(-c2ccccc2)oc2ccccc12 [Flavone] | 0.149 (inactive) |
| C=C1C[C@@]2(O)O[C@@]3(C[C@H]2C(C)C)[C@@H](C)CC[C@@H]13 [Curcumol] | -0.0691 (inactive) |
| CC(=O)O[C@H]1C(=O)[C@@]2(C)[C@H]([C@H](OC(=O)c3ccccc3)[C@]3(O)C[C@H](OC(=O)[C@H](O)[C@@H](NC(=O)c4ccccc4)c4ccccc4)C(C)=C1C3(C)C)[C@]1(OC(C)=O)CO[C@@H]1C[C@@H]2O [Paclitaxel] | 0.555 (active) |
| O=P(O)(O)O[C@H]1[C@H](OP(=O)(O)O)[C@@H](OP(=O)(O)O)[C@H](OP(=O)(O)O)[C@@H](OP(=O)(O)O)[C@H]1OP(=O)(O)O [Phytic acid] | -0.0495 (inactive) |
| C[C@H](CCC(=O)O)[C@H]1CC[C@H]2[C@@H]3CC[C@@H]4C[C@H](O)CC[C@]4(C)[C@H]3C[C@H](O)[C@]12C [Deoxycholic acid] | -0.113 (inactive) |
| COc1ccc2cc3[n+](cc2c1OC)CCc1cc2c(cc1-3)OCO2 [Berberine hydrochloride] | -0.108 (inactive) |
| OC[C@H]1O[C@H](O[C@H]2[C@H](O)[C@@H](O)[C@H](O)O[C@@H]2CO)[C@H](O)[C@@H](O)[C@@H]1O [Maltose] | 0.0503 (inactive) |
| COc1cc(/C=C/c2ccc(O)cc2)cc(OC)c1 [Pterostilbene] | 0.252 (inactive) |
| CC(C)(O)CC[C@@H](O)[C@](C)(O)[C@H]1CC[C@@]2(O)C3=CC(=O)[C@@H]4C[C@@H](O)[C@@H](O)C[C@]4(C)[C@H]3CC[C@]12C [Ecdysterone] | -0.0294 (inactive) |
| COC(=O)C1=CO[C@@H](O[C@@H]2O[C@H](CO)[C@@H](O)[C@H](O)[C@H]2O)[C@@H]2C(CO)=CC[C@H]12 [Geniposide] | 0.00243 (inactive) |
| CC1(C)CC[C@]2(C(=O)O)[C@H](O)C[C@]3(C)C(=CC[C@@H]4[C@@]5(C)CC[C@H](O)C(C)(C)[C@@H]5CC[C@]43C)[C@H]2C1 [Echinocystic acid] | 0.139 (inactive) |
